Experimental data taken from PubChem BioAssay AID1159580 (chemical genetic matrix, 2015).
“And” between values parts separate entries of the source, which are not always exact repeats. Equal values may be shown once. Screen size: about 5,500 compounds; about 2,000 (36%) were called active. Another 18% or so got no clear call; they are omitted. Rule as the data show it: active = normalized growth mostly below about 0.91 (no sharp cut-off); inconclusive = no clear call, values can overlap the other calls; inactive = mostly above about 0.92. This is one part of the list.

Experiment: chemical genetic growth profiling, strain panel (AID 1159580);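 also: tested at 20 µM; growth read once vehicle control cultures reached saturation at 30 °C; 1 = growth at the plate median or of vehicle wells; lower values mean less growth of the strain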
Settings: S. cerevisiae deletion strains, growth OD

Measured: normalized growth

Nc1nc(=S)c2[nH]cnc2[nH]1
inactive: locus YAL013W, strain DEP1, hits give low values 1.01 | locus YAL021C, strain ccr4, hits give low values 0.946 | locus YAL026C, strain drs2, hits give low values 0.971 | locus YAL030W, strain snc1, hits give low values 0.975 | locus YBL061C, strain skt5, hits give low values 0.988 | locus YBR009C, strain hhf1, hits give low values 1.03 | locus YBR021W, strain FUR4, hits give low values 0.999 | locus YBR023C, strain chs3, hits give low values 0.969 | locus YBR171W, strain sec66, hits give low values 0.974 | locus YBR229C, strain ROT2, hits give low values 1 | locus YBR231C, strain swc5, hits give low values 1.03 | locus YBR279W, strain paf1, hits give low values 0.973 | locus YCL011C, strain gbp2, hits give low values 0.971 | locus YCL016C, strain dcc1, hits give low values 0.947 | locus YCL029C, strain bik1, hits give low values 1.01 | locus YCL061C, strain MRC1, hits give low values 0.993 | locus YCL069W, strain vba3, hits give low values 0.976 | locus YCR088W, strain abp1, hits give low values 0.98 | locus YDL005C, strain med2, hits give low values 0.965 | locus YDL035C, strain GPR1, hits give low values 1.02 | locus YDL040C, strain nat1, hits give low values 0.982 | locus YDL074C, strain BRE1, hits give low values 1.01 | locus YDL101C, strain DUN1, hits give low values 1.01 | locus YDL134C, strain PPH21, hits give low values 1.01 | locus YDL185W, strain tfp1, hits give low values 0.996 | locus YDL192W, strain arf1, hits give low values 1.01 | locus YDR001C, strain nth1, hits give low values 0.982 | locus YDR069C, strain doa4, hits give low values 0.982 | locus YDR101C, strain arx1, hits give low values 0.986 | locus YDR137W, strain rgp1, hits give low values 0.967 | locus YDR150W, strain NUM1, hits give low values 1.01 | locus YDR159W, strain sac3, hits give low values 0.957 | locus YDR162C, strain NBP2, hits give low values 1.02 | locus YDR195W, strain ref2 0.988 | locus YDR297W, strain sur2, hits give low values 1 | locus YDR318W, strain mcm21, hits give low values 1 | locus YDR334W, strain swr1, hits give low values 0.962 | locus YDR335W, strain msn5, hits give low values 0.98 | locus YDR388W, hits give low values 0.998 | locus YDR392W, strain spt3, hits give low values 0.859 | locus YDR502C, strain sam2, hits give low values 1 | locus YEL003W, strain gim4, hits give low values 0.988 | locus YEL037C, strain rad23, hits give low values 0.973 | locus YEL061C, strain CIN8 (second series), hits give low values 0.975 | locus YEL061C, strain CIN8, hits give low values 1.01 | locus YER015W, strain faa2, hits give low values 0.983 | locus YER016W, strain bim1, hits give low values 0.942 | locus YER110C, hits give low values 1 | locus YER111C, strain swi4, hits give low values 0.959 | locus YER155C, strain BEM2 (second series), hits give low values 1 | locus YER155C, strain BEM2, hits give low values 1.02 | locus YER167W, strain BCK2, hits give low values 1.01 | locus YFR010W, strain ubp6, hits give low values 1 | locus YGL078C, strain dbp3, hits give low values 0.997 | locus YGL086W, strain mad1, hits give low values 0.997 | locus YGL167C, strain pmr1, hits give low values 0.979 | locus YGL173C, strain kem1, hits give low values 0.98 | locus YGL227W, strain vid30, hits give low values 0.973 | locus YGL240W, strain doc1, hits give low values 1.01 | locus YGL248W, strain PDE1, hits give low values 1.01 | locus YGL253W, strain hxk2, hits give low values 0.961 | locus YGR078C, strain PAC10, hits give low values 0.988 | locus YGR135W, strain pre9, hits give low values 0.998 | locus YGR229C, strain SMI1, hits give low values 0.99 | locus YGR252W, strain gcn5, hits give low values 0.981 | locus YHR013C, strain ard1, hits give low values 0.93 | locus YHR027C, strain rpn1, hits give low values 0.99 | locus YHR030C, strain SLT2, hits give low values 1.02 and 0.978 | locus YHR079C, strain IRE1 (second series), hits give low values 1 | locus YHR079C, strain IRE1, hits give low values 0.998 | locus YHR094C, strain hxt1, hits give low values 0.998 | locus YHR129C, strain ARP1, hits give low values 1.01 | locus YHR142W, strain chs7, hits give low values 0.945 | locus YHR200W, strain rpn10, hits give low values 0.998 | locus YIL066C, strain RNR3, hits give low values 1.01 | locus YIL073C, strain SPO22, hits give low values 1.04 | locus YIL125W, strain kgd1, hits give low values 0.995 | locus YIR030C, strain dcg1, hits give low values 1 | locus YJL092W, strain hpr5, hits give low values 0.991 | locus YJL095W, strain BCK1 (second series), hits give low values 0.964 | locus YJL095W, strain BCK1, hits give low values 1.02 and 0.979 | locus YJL115W, strain asf1, hits give low values 0.972 | locus YJL129C, strain trk1, hits give low values 0.936 | locus YJL134W, strain LCB3, hits give low values 1 | locus YJL154C, strain vps35, hits give low values 0.971 | locus YJL164C, strain tpk1, hits give low values 0.998 | locus YJL166W, strain qcr8, hits give low values 1.01 | locus YJL168C, strain set2, hits give low values 0.995 | locus YJL187C, strain SWE1 (second series), hits give low values 1.01 | locus YJL187C, strain SWE1, hits give low values 0.981 | locus YJR043C, strain POL32, hits give low values 1.01 | locus YJR066W, strain TOR1, hits give low values 0.949
